Test [1] is described as follows: qHTS assay to identify small molecule antagonists of the sonic hedgehog signaling (Shh) pathway (AID 1259369; calls by dose curve; note: nearly all actives have a fitted effect of over 45% in size; note: potency is the fitted concentration of half-maximal effect). An outline of the steps: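 Read-out is luminescence from a firefly luciferase gene controlled by the Gli1 response element, in 3T3Gli1-Luc cells pre-incubated 4hr then exposed to compounds and conditioned medium for 24hr.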
(Quantitative high-throughput screening tests each substance at several concentrations.)

Test [2] in a line: qHTS assay to identify small molecule agonists of the androgen receptor (AR) signaling pathway in the presence of an antagonist - cell viability counter screen (AID 1259379).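 Note: MDA-kb2 human breast cancer cells carrying an MMTV luciferase reporter; series mostly up to about 92 µM; nearly all actives have a fitted effect of over 25% in size.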 An outline of the steps: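 Each compound was tested at 15 concentrations on MDA-kb2 cells in the presence of 3.0uM nilutamide. Viability was measured by CellTiter-Fluor fluorescence after a 16 hr incubation at 37C in a CO2-free atmosphere.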

Test [3] in a line: qHTS assay to identify small molecule agonists of the estrogen receptor beta (ER-beta) signaling pathway - cell viability counter screen (AID 1259380). Note: nearly all actives have a fitted effect of over 30% in size. Note: potency is the fitted concentration of half-maximal effect. An outline of the steps: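 Compounds dissolved in DMSO were pin-transferred onto ER-beta-UAS-bla HEK293T cells that had settled 6 hr, and exposure ran 16 hr at 37C. Following the reporter read, CellTiter-Glo luminescence after 30 min at room temperature indicated cytotoxicity.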

The nature of test [4]: qHTS assay to identify small molecule antagonists of the estrogen receptor beta (ER-beta) signaling pathway - cell viability counter screen (AID 1259382).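 For activity change, negative = cytotoxicity: HEK293T cells carrying ER-beta-UAS-bla reporter stimulated with estradiol; series mostly up to about 92 µM.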 Note: nearly all actives have a fitted effect of over 55% in size. Note: potency is the fitted concentration of half-maximal effect. An outline of the steps: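 CellTiter-Glo ATP luminescence measured after the LiveBLAzer read in the same wells; ER-beta-UAS-bla HEK293T cells, 16 hr compound treatment with 1nM 17-beta-estradiol agonist at 37C, 5% CO2.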

Test [5] in a line: qHTS assay to identify small molecule agonists or antagonists of the thyroid stimulating hormone receptor (TSHR) signaling pathway - wild type cell line counter screen (AID 1259384; calls by dose curve). An outline of the steps: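 Wild-type HEK293 cells were plated 18 h at 37 C/5% CO2, pin-dosed with compound plus Ro20-1724 medium, held 30 min at room temperature, then given cAMP-d2 and anti-cAMP-cryptate; fluorescence was read after 1 h. Fifteen concentrations, triplicate.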

The target of test [6] is Thyrotropin receptor (Homo sapiens) (UniProt P16473). The test can be described thus: qHTS assay to identify small molecule antagonists of the thyroid stimulating hormone receptor (TSHR) signaling pathway (AID 1259385; calls by dose curve; note: nearly all actives have a fitted effect of over 20% in size). An outline of the steps:
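TSHR-HEK293 cells were plated and held 18 h at 37C/5% CO2, then given compound plus Ro20-1724 and stimulated with TSH at 1.5 ng/mL final. After 30 min at room temperature, cAMP was detected with cAMP-d2/anti-cAMP-cryptate (1 h) by fluorescence.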

Test [7] in a line: qHTS assay to identify small molecule agonists of the estrogen receptor alpha (ER-alpha) signaling pathway in the presence of an antagonist - cell viability counter screen (AID 1259386).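 Note: series mostly up to about 92 µM; cells exposed to compounds for 22 h at 37 °C before the viability read; nearly all actives have a fitted effect of over 30% in size.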 An outline of the steps:
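Using estrogen-depleted VM7Luc4E2 cells, the 15-concentration compound series was applied together with 10.0nM ICI-182,780 and incubated 22hr at 37C/5% CO2. Cell viability was then scored by CellTiter-Fluor.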

Test [8] concerns the target Progesterone receptor (Homo sapiens) (UniProt P06401). Description: qHTS assay to identify small molecule agonists of the progesterone receptor (PR) signaling pathway (AID 1346784; calls by dose curve; note: nearly all actives have a fitted effect of over 30% in size). An outline of the steps: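 Agonist qHTS: compounds pinned onto 3,000 PR-UAS-bla HEK 293T cells per well in charcoal-stripped serum medium, 16hr at 37C, then beta-lactamase activity measured by LiveBLAzer FRET fluorescence after 2 hours at room temperature.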

Test [9] shares this target. The test can be described thus: qHTS assay to identify small molecule antagonists of the progesterone receptor (PR) signaling pathway (AID 1346795; active = well fitted inhibition curve with a large enough effect in the signal ratio in the repeat runs, not every such curve was filed as active; the % refers to the signal ratio). An outline of the steps: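 Antagonist mode with agonist R5020 at 1 nM final and 16 hr incubation at 37C. Reporter was beta-lactamase driven by UAS in HEK293T (PR-UAS-bla), 2% charcoal-stripped serum; signal from LiveBLAzer FRET substrate, 2 hr at room temperature.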

Test [10] is described as follows: qHTS assay to identify small molecule agonists of the progesterone receptor (PR) signaling pathway - cell viability counter screen (AID 1346799; calls by dose curve; note: nearly all actives have a fitted effect of over 45% in size; note: potency is the fitted concentration of half-maximal effect). An outline of the steps:
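Cytotoxicity measured by CellTiter-Glo luminescence (30 min, RT) in the same wells as the PR beta-lactamase agonist read. Those HEK293T cells had 16 h compound treatment at 37 C in 2% charcoal-stripped FBS medium.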

A short description of test [11]: qHTS assay to identify small molecule antagonists of the TGF-beta/Smad signaling pathway - cell viability counter screen (AID 1346824). Note: nearly all actives have a fitted effect of over 50% in size. An outline of the steps: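 SBE-bla HEK 293T cells were plated overnight at 37 C, then given compounds in DMSO plus TGF-beta1 (added as 0.25 ng/mL solution) for 5 hr. After the bla read, CellTiter-Glo was added to the same wells and luminescence read after 30 min at room temperature.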

A short description of test [12]: qHTS assay to identify small molecule agonists of the TGF-beta/Smad signaling pathway - cell viability counter screen (AID 1346829). Note: top concentration of the series differs between compounds; nearly all actives have a fitted effect of over 45% in size. An outline of the steps: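 Luminescence from CellTiter-Glo, read after a 30 min room-temperature incubation, gives cell viability of SBE-bla HEK 293T cells treated 5 hr with compounds at 37 C.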
The nature of test [13]: qHTS assay to identify small molecule agonists of the TGF-beta/Smad signaling pathway (AID 1346859; active = well fitted activation curve with a large enough effect in the signal ratio in the repeat runs, not every such curve was filed as active; the % refers to the signal ratio; note: series mostly up to about 77 µM). An outline of the steps:
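Fluorescence (ex 405 nm; em 460 and 530 nm) was read 2 h after LiveBLAzer FRET substrate at RT. The preceding compound treatment of overnight-plated SBE-bla HEK293T cells lasted 5 h at 37 C.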

The target of test [14] is Thyrotropin-releasing hormone receptor (Homo sapiens) (UniProt P34981). Description: qHTS assay to identify small molecule antagonists of the thyrotropin-releasing hormone receptor (TRHR) signaling pathway (AID 1346877; active = well fitted inhibition curve with a large enough effect in the repeat runs, not every such curve was filed as active; note: series mostly up to about 51 µM). An outline of the steps: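 Calcium signal in dye-loaded TRHR/HEK293 cells; compounds added 5 min before TRH (1 nM final); fluorescence monitored 3 min at 1 s steps.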

Test [15] has the same target. Description: qHTS assay to identify small molecule agonists of the thyrotropin-releasing hormone receptor (TRHR) signaling pathway (AID 1346891; calls by dose curve; note: series mostly up to about 58 µM). An outline of the steps: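 Agonist-mode intracellular calcium readout: kinetic fluorescence over 3 min at 1 s intervals after compound addition to TRHR-HEK293 cells (18 h seeded, 2 h dye-loaded at 37 C). Fifteen concentrations, triplicates.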

Test [16] can be described thus: qHTS assay to identify small molecule antagonists of the progesterone receptor (PR) signaling pathway - cell viability counter screen (AID 1346798). For activity change, negative = cytotoxicity: series mostly up to about 92 µM. Note: nearly all actives have a fitted effect of over 50% in size. Note: potency is the fitted concentration of half-maximal effect. An outline of the steps:
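Cytotoxicity read as CellTiter-Glo luminescence (30 min, room temperature) in the same wells as the beta-lactamase readout. HEK293T PR-UAS-bla cells in charcoal-stripped 2% FBS received compound and R5020, then 16 h at 37C, 5% CO2.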

The target in test [17] is Estrogen receptor (Homo sapiens) (UniProt P03372). Description: qHTS assay to identify small molecule agonists of the estrogen receptor alpha (ER-alpha) signaling pathway in the presence of an antagonist (AID 1259383; calls by dose curve; note: top concentration of the series differs between compounds; nearly all actives have a fitted effect of over 15% in size). An outline of the steps:
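Luminescent ERE-luciferase reporter, VM7Luc4E2 cells (endogenous ER-alpha); 10.0nM ICI-182,780 final; 15-point compound titration; 22hr at 37C; ONE-Glo, 30min RT.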

Test [18] concerns the target Estrogen receptor beta (Homo sapiens) (UniProt Q92731). The test can be described thus: qHTS assay to identify small molecule agonists of the estrogen receptor beta (ER-beta) signaling pathway (AID 1259377; active = well fitted activation curve with a large enough effect in the signal ratio in the repeat runs, not every such curve was filed as active; the % refers to the signal ratio). An outline of the steps:
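Ratiometric beta-lactamase FRET read-out came after 2 h substrate loading at room temperature. It followed 16 h compound treatment at 37C of GripTite HEK293T cells carrying a UAS-bla reporter, plated in 2% charcoal-stripped FBS medium.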

These results are taken from PubChem BioAssay (Tox21).

Each structure is given as a SMILES string. “And” between values parts separate entries of the source, which are not always exact repeats. Equal values may be shown once. A number with no mark means an inactive call. Inconclusive results are not listed. The source made the active and inactive calls. Unless noted, calls come from the whole dose curve; as a rule, active = well fitted curve in the direction sought with a large enough effect in the repeat runs; inconclusive = weak or mixed curves; inactive = no such curve, though single readings can be large; an effect the other way counts as inactive or inconclusive.
% is set by controls: 0 for no effect and ±100 for the full control effect.

Thyrotropin receptor (Homo sapiens), sequence (P16473 whole entry, looked up): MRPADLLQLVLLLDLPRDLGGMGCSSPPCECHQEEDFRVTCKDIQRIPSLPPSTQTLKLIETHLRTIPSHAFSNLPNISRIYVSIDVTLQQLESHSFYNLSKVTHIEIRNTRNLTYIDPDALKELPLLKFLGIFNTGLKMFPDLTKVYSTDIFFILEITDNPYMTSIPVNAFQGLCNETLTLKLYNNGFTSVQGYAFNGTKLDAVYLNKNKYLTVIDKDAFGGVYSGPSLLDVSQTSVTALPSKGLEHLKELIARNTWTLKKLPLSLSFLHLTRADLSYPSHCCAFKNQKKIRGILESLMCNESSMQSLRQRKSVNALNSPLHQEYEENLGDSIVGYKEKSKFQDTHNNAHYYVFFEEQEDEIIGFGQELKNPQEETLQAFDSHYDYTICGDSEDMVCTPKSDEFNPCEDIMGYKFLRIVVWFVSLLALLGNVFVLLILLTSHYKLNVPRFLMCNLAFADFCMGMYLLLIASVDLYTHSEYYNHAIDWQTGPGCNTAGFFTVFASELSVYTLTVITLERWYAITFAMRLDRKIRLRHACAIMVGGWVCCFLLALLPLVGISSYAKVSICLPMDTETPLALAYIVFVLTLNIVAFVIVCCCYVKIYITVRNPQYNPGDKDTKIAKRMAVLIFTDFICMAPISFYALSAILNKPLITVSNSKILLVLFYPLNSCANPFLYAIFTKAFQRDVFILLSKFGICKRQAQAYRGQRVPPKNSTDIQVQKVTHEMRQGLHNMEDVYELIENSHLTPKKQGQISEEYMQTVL
Thyrotropin-releasing hormone receptor (Homo sapiens), sequence (P34981 whole entry, looked up): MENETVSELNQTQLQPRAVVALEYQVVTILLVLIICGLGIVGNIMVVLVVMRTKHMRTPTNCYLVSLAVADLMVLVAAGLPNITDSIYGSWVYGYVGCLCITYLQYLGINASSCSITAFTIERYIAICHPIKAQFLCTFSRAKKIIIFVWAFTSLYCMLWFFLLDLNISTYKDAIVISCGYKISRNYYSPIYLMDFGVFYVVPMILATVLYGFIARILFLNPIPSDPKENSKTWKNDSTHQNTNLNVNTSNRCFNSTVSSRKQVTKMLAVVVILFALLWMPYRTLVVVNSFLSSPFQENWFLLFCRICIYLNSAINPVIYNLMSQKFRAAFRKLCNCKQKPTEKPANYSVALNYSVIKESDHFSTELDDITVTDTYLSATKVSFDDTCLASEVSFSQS
Estrogen receptor (Homo sapiens), sequence (P03372 whole entry, looked up): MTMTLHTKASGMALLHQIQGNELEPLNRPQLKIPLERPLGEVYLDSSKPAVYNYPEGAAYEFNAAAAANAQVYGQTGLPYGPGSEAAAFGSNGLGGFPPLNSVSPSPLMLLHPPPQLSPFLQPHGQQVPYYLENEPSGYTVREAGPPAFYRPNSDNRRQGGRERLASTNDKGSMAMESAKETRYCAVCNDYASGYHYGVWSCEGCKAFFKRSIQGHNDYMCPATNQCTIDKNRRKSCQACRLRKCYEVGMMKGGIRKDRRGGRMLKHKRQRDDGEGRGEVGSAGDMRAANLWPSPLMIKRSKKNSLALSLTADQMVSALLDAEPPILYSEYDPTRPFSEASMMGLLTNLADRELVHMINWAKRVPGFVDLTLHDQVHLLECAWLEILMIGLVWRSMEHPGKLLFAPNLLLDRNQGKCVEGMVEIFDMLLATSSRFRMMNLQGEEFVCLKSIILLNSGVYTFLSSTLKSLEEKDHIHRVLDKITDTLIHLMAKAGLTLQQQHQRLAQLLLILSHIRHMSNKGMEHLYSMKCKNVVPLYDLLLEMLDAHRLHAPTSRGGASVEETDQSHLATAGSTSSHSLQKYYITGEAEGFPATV
Progesterone receptor (Homo sapiens), sequence (P06401 whole entry, looked up): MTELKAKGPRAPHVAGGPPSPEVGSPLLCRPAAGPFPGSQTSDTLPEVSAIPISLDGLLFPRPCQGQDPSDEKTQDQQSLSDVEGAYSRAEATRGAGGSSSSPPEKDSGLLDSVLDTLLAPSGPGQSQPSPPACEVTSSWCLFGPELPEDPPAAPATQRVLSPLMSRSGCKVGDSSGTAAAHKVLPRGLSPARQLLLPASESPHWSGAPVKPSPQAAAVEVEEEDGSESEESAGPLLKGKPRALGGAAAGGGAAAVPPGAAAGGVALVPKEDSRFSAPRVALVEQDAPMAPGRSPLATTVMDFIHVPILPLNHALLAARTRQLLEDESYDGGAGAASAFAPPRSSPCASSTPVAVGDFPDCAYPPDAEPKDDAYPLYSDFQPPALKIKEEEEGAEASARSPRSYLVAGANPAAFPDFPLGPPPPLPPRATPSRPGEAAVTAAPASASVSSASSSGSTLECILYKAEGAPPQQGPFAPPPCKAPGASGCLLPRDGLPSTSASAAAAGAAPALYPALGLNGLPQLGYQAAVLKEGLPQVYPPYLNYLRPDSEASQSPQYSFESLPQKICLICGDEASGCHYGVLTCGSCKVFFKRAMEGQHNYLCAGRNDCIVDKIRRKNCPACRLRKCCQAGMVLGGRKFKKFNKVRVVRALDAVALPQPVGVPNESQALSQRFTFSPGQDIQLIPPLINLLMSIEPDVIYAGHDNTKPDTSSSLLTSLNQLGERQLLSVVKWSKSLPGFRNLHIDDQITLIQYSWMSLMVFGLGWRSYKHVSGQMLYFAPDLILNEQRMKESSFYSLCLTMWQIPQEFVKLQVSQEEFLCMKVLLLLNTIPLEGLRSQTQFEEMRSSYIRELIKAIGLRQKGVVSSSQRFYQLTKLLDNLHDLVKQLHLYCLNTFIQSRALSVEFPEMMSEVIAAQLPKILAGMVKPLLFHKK
Estrogen receptor beta (Homo sapiens), sequence (Q92731 whole entry, looked up): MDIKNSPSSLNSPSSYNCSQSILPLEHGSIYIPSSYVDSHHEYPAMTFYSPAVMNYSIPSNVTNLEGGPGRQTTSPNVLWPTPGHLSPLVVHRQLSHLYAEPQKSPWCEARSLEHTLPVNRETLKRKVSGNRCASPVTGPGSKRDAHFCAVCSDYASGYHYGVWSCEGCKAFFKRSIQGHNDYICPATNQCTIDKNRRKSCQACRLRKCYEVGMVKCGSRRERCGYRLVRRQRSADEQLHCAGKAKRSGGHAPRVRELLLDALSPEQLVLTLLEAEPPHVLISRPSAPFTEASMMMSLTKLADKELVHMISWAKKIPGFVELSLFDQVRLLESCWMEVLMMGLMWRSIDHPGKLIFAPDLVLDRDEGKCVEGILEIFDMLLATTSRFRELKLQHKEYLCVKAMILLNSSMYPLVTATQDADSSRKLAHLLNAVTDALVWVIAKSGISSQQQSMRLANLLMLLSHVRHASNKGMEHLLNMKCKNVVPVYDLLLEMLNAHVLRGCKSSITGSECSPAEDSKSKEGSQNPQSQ

Turning to `C=CCSSCC=C`, the Potency result in [1], in [2], in test [3], in [4], in test [6] and in test [7] was “inactive” in each case. Further, the Potency entry in test [8], in [9], in test [10], in test [11], in test [12] and in [14] was “inactive” each time. Moreover, the compound was classed as inactive in [5], in [13] and in [15].
On to `CCCC[P+](CC)(CCCC)CCCC` (tested in a mixture with another compound), for which the Potency result in [1], in [3], in [4], in test [6], in test [7] and in test [8] was “inactive” throughout. Also, the Potency result in [9], in test [16], in test [10], in [11], in test [12] and in [14] was “inactive” throughout. Besides, the call in [13] and in test [15] was inactive.
Regarding `OCC1CO1` (stereo not drawn), the Potency entry in test [1], in test [2], in [3], in test [4], in [17] and in test [7] was “inactive” each time. The Potency result in test [8], in test [9], in test [16], in test [10], in [11] and in [12] was “inactive” in each case. In addition, the outcome in [13] was inactive.
With `CCC(C)(C)c1ccc(O)c(C(C)(C)CC)c1`, the Potency result in [1], in [17], in test [6], in test [7], in test [11] and in [14] was “inactive” each time. Moreover, the Potency in test [3] is 21.4 µM (active) and 24.3 µM (active); in test [4] it was 53.9 µM (active) and 30.6 µM (active); in test [16] it was 60.4 µM (active) and 30.6 µM (active); in test [10], 24.3 µM (active). The compound was classed as inactive in test [5], in test [13] and in [15].
With `CC(C)[C@@H](C(=O)O[C@@H](C#N)c1cccc(Oc2ccccc2)c1)c1ccc(Cl)cc1`, the Potency result in test [18], in [2], in [3], in test [4], in [6] and in test [7] was “inactive” throughout. The Potency entry in test [16], in test [11] and in test [12] was “inactive” throughout. Also, the call in test [5] and in [13] was inactive.
For `CCCCCCCCCCCCN=C(N)N`, the Potency in test [1] was 671 nM (active). Besides, the activity change, negative = cytotoxicity in test [2] is -9.57% [at 3.27 µM]; in test [4], -18.7% [at 3.27 µM]; in test [7] it was -1.52% [at 3.27 µM]; in [16] it was 1.32% [at 3.27 µM]; in [10], 0.561% [at 3.27 µM]; in test [12], -9.54% [at 2.72 µM]. The cAMP activity change in test [5] was 1.76% [at 3.27 µM]. The activity change, negative = inhibition in test [6] is 0.876% [at 3.27 µM]; in test [9], 1.76% [at 3.27 µM]. Also, the activation in test [8] is 2.06% [at 3.27 µM]; in [13], 1.13% [at 2.72 µM]; in test [15] it was 0.32% [at 2.04 µM]. In addition, in [11], the viability change, negative = cytotoxic is -21.8% [at 2.72 µM]. Besides, the activity, negative = inhibition in test [14] is 1.26% [at 1.81 µM].
For `CCOP(=S)(OCC)Oc1ccc(S(C)=O)cc1` (stereo not drawn), the Potency result in test [18], in [2], in test [3], in test [4], in [17] and in [6] was “inactive” each time. The Potency entry in [7], in test [8], in [9], in [16], in test [10] and in [11] was “inactive” each time. In addition, the Potency entry in [12] and in test [14] was “inactive” each time. Besides, the call in test [5], in test [13] and in [15] was inactive.
`CCCCC(CC)COC(=O)c1c(Br)c(Br)c(Br)c(Br)c1C(=O)OCC(CC)CCCC` (stereo not drawn): the Potency entry in [18], in test [2], in test [3], in [4], in [17] and in [6] was “inactive” throughout. Further, the Potency result in test [9], in test [16], in [10], in test [11], in [12] and in test [14] was “inactive” throughout. The result in [5], in [13] and in test [15] was inactive.
Take `CC[N+]1(C)CCCC(OC(=O)C(O)(c2ccccc2)c2ccccc2)C1` (stereo not drawn): the Potency entry in test [1], in test [2], in [3], in [4], in [6] and in [7] was “inactive” in each case. Further, the Potency result in [8], in test [9], in test [16], in test [10], in test [11] and in test [12] was “inactive” throughout. Besides, the Potency result in [14] is “inactive”. Further, the compound was classed as inactive in test [13] and in test [15].
